Assay results taken from ChEMBL document CHEMBL3988442, “University of Dundee, Small-Polar-MMV Screening Library” (2021).

Key:
[1] = target: T1, Aspartate--tRNA(Asp/Asn) ligase (Mycobacterium tuberculosis (strain ATCC 25618 / H37Rv)) (UniProt P9WFW3); assay: Assay for Asp RNA synthetase-1 from Mycobacterium tuberculosis; format: functional; set-up: scale not given: direction of the effect not stated beside the values; conditions: 30 µM; further: in the data most compounds retested in dose-response had high values
T1 sequence (whole entry): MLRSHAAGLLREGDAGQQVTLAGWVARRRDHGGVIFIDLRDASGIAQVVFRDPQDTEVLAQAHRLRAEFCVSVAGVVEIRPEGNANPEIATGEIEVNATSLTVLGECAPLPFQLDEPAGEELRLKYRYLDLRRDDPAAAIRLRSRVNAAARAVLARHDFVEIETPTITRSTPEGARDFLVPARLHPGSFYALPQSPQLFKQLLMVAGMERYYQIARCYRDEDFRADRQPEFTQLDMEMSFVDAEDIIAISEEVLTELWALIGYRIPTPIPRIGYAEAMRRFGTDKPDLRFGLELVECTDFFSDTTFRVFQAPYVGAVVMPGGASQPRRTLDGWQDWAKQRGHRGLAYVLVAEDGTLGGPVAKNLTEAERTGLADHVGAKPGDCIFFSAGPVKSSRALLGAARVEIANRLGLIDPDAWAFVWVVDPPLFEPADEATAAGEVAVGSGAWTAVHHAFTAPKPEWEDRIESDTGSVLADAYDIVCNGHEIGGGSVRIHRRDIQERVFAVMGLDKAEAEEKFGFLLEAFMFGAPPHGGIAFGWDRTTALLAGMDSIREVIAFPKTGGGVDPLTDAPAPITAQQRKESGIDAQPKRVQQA

[2] = target: Shiga toxin 2 (Escherichia coli O157:H7) (UniProt P09385+P09386); assay: E. coli 0.157:H7 Shiga Toxin SOP - stx2 screening assay; format: functional; set-up: scale not given: direction of the effect not stated beside the values; conditions: 30 µM

SMILES	Percent Effect [1] [%]	Percent Effect [2] [%]
COc1ccc(CNC(=O)CNc2cc3c(cc2Cl)OCCCO3)cc1	2.02	0.898
CC(=O)N1CCC2(CC1)C(=O)N(CC1CC1)c1ccccc12	-1.18	-4.33
CCCc1noc(CCC(=O)N2CCCC2c2noc(C3CC3)n2)n1 (stereo not drawn)	-2.66	6.31
COc1cc(C)nc(N2CCN(C(=O)CCc3nccs3)CC2)n1	2.87	-3.5
O=C(NCCCN1CCOCC1)Nc1cnc2cc(Cl)ccc2c1O	1.35	-13.4
Cc1ncc2c(n1)CN(CC(=O)Nc1ccncc1)CC2	-0.281	5.69
COc1ccc(CN2C[C@@H](OCc3csc(C)n3)[C@H]3COC[C@H]32)cc1	-1.16	-12.3
CC(CNC(=O)c1cccnc1Oc1cccnc1)N(C)C (stereo not drawn)	-3.18	-12.1
CCn1nccc1CNC(=O)C1CC1	11	-39.4
CC(=O)Nc1nc(C(=O)NC(C)c2ccc(F)cc2)cs1 (stereo not drawn)	-3.46	26.2
O=C(O)c1ccc2ccc(N3CCN(CC4CC4)CC3)n2c1	-6.96	-15.7
Cc1cncc(C(=O)N2Cc3ccccc3C3(CCN(C)CC3)C2)c1	-2.03	-1.24
Cc1cc(F)ccc1CNCCn1cccn1	-3.06	13
CCn1cc(NC(=O)C2CCN(Cc3ccccc3C#N)CC2)cn1	1.7	-53.9
Cn1cnc2c1CCN(Cc1cccc(C(N)=O)c1)C2	-3.03	-13.1
CC(NC(N)=O)C(=O)N(C)CCCc1cc(-c2ccccc2)no1 (stereo not drawn)	3.41	22.8
Cc1ccc2c(n1)N(C)CCN(C(=O)NC1CC1)C2	7.86	-7.89
CN1CC[C@H](c2ccccc2)[C@@H]2[C@H]1CCCCN2C(=O)c1cnccn1	-3.68	3.52
Cc1cnn(C2CCCN(C(=O)C3=NN(C)C(=O)CC3)C2)c1 (stereo not drawn)	3.95	3.74
CCn1ncnc1C(C)NC(=O)C1CCN(C(C)C)CC1 (stereo not drawn)	3.06	-16.7
CN(C)CCNC(=O)CNC(=O)N1CCc2c([nH]c3ccc(Cl)cc23)C1	6.71	-77.4
CCc1nccn1C1CCCN(C(=O)Cc2cn3ccccc3n2)C1 (stereo not drawn)	0.0146	-20.4
COCc1ccccc1NC(=O)[C@@H]1CCCN1C(=O)c1ccco1	-0.557	-2.06
COc1ccc(NC(=O)c2ccc(-n3ncc(C#N)c3N)cc2)cn1	1.4	-48.1
CCc1ccc(NS(=O)(=O)CC2=NC(=O)n3cccc3C2=O)cc1	0.755	-77.4

SMILES	Percent Effect [1] [%]	Percent Effect [2] [%]
O=C(CO)N1C[C@H]2CC[C@@H]1CN(C1Cc3ccccc3C1)C2	7.69	11.7
c1cnc2c(c1)cc([C@H]1CCCO1)n2CCN1CCOCC1	7.52	12.7
CNS(=O)(=O)c1ccc(C(=O)NCCc2ccccn2)cc1	9.16	14.4
CCc1noc(C)c1C(=O)N1CCCC1c1c(C)nn(C)c1OC (stereo not drawn)	-3.25	5.57
Cc1ccc(N2CCCN(C(=O)c3c(C)oc(C)c3C)CC2)nn1	1.16	-1.2
Cn1cc(-c2cnc(N3CCOCC3)nc2)cc1C(=O)O	-4.12	9.97
CC(C)c1ccc(OCCC(=O)N2CCC(CC(N)=O)CC2)cc1	-0.478	29.9
CC(CCN1CCn2nc(CNC(=O)N(C)C)cc2C1)c1ccccc1 (stereo not drawn)	-3.2	-1.92
CC1(NC(=O)Cc2csc(C(C)(C)C)n2)CCS(=O)(=O)C1 (stereo not drawn)	-6.9	-10.1
Cc1nc(Nc2ncccn2)cc(C2CCCN2C2CCOCC2)n1 (stereo not drawn)	2.13	-0.835
Cc1cnc(CN(C)C2CCN(Cc3ccccc3C#N)C2)o1 (stereo not drawn)	-4.54	-34.4
CC(CNC(=O)N1CCSCC1)Cc1cccs1 (stereo not drawn)	1.56	6.01
O=c1n(CCSCc2ccccc2F)nc2ccccn12	0.461	20.1
CC(C)c1cc(NC(=O)CN2CCC(N3CCNC3=O)CC2)on1	0.0463	-28.7
Cc1cc(C(=O)N2CCCC(c3noc(C)n3)C2)[nH]n1 (stereo not drawn)	-4.2	-22.4
CC[C@H](C)[C@H](NC(=O)Cc1csc(-c2cccc(Cl)c2)n1)C(=O)O	4.59	-17.1
Cc1cc(CNc2ccc(C(=O)N3CCCC(C)C3)cc2C)no1 (stereo not drawn)	-2.25	11.6
Cc1ncccc1O[C@H]1CCN(C(=O)c2cccs2)CC[C@@H]1O	4.9	6.92
Cc1nc(C2CCCN(C(=O)c3ccc(OCC4CC4)cc3)C2)no1 (stereo not drawn)	-8.26	-5.46
CCc1nc(CN2CCCC(N(C)Cc3cnn(C)c3)C2)no1 (stereo not drawn)	0.747	-30.2
Cc1nn(C)c(N2CCOCC2)c1CNC1CCOc2ccccc21 (stereo not drawn)	-2.83	9.33
CCc1nc2n(n1)CC(NCC(=O)Nc1ccc(Cl)cn1)CC2 (stereo not drawn)	0.314	2.33
Cc1cccc(C2(C(=O)NCCCn3cccn3)CC2)c1	-9.29	-5.42
c1ccc(C2CCCN2Cc2nnnn2C2CC2)cc1 (stereo not drawn)	-2.81	-5.38
Cn1cc(CN2CC[C@H]3O[C@H](C(=O)NCc4ccco4)CC[C@H]32)cn1	5.47	-27.7

SMILES	Percent Effect [1] [%]	Percent Effect [2] [%]
CCOCC(O)CN1CCN(C(=O)c2ccccc2Cl)CC1 (stereo not drawn)	-4.21	24.8
c1cc2nc(C3CCN(CC4CC4)CC3)nn2cc1N1CCCC1	-1.69	-3.75
Cc1nn(C)c(C)c1CC(=O)N1CCCC(n2cccn2)C1 (stereo not drawn)	-4.75	20.6
CCN1CCCN(C(=O)c2cnc(OC(C)C)c(Cl)c2)CC1	-0.365	-50.8
CC(C)(C)C(=O)N1CCC2(COCc3cnc(N4CCOCC4)nc32)C1 (stereo not drawn)	3.22	-15.4
CCOc1cccc(C(=O)N2CCN(c3nccc(OC)n3)CC2)c1	7.36	22.4
Cc1noc([C@H]2C[C@@H]3CCN(C(=O)C4CCOCC4)C[C@H]3O2)n1	1.08	-0.561
Cn1c(CN2CCCC2c2noc(C3CC3)n2)cc(=O)n(C)c1=O (stereo not drawn)	-4.22	-7.03
Cc1cnn(C2CN(CC(=O)NCc3ccccn3)C2)c1	5	21.1
O=C(c1cccnc1)N1CCCC(c2cc(C(F)F)n3ncnc3n2)C1 (stereo not drawn)	5.29	8.99
CN1CC(=O)N(c2cccc(F)c2)CC12CCNC2 (stereo not drawn)	-4.35	-4.44
O=C(NCc1cnc2n1CCN(CC1CC1)CC2)C1CCC1	-5.77	7.18
COCCC(=O)Nc1ccnc(Oc2ccccc2)c1	13.9	-27.8
Cc1ccc(C(=O)N2CCN(Cc3nc(C(C)C)no3)CC2)c(=O)[nH]1	2.27	26.1
CCc1cc(NCCc2ccc(O)cc2)n2nccc2n1	5.69	5.92
CC(C)(C)c1n[nH]c(C2CN(C(=O)c3cc(Cl)c[nH]3)CCO2)n1 (stereo not drawn)	-4.97	0.626
Cn1c(CN2CCOCC2)nnc1C1CCN(C(=O)C2CCCC2)CC1	1.73	-33.5
c1nc(CCC2CCCN2)cc(N2CCCOCC2)n1 (stereo not drawn)	-5.88	-10.1
CC(C(=O)N1CCCN(c2ncccc2C#N)CC1)n1ccnc1 (stereo not drawn)	-0.45	24
Cn1nc2c(cc1=O)CN(Cc1coc(-c3cccs3)n1)CC2	39.2	-29.8
CCC1=N[C@@]2(CC[C@@H]3CN(CC4CC4)C[C@@H]32)C(=O)N1C	-1.79	6.84
CN1CC(=O)N(c2ccsc2)CC12CCN(S(C)(=O)=O)C2 (stereo not drawn)	-0.605	0.893
CC(C)(C)SCCCC(=O)N1CCC(Nc2cccnn2)CC1	-1.23	-5.49
Fc1ccccc1-c1noc2c1CN(CC1CC1)CC2	-1.29	-8.88
